Source: PubChem
Shown is part of a subset that was picked to be rich in hits.
CapD inh: blocks the Bacillus anthracis CapD enzyme. purified CapD enzyme, fluorescence intensity read-out; stronger effect = lower value. z-score (test concentration not listed). actives 0.23% (n = 140,000). AID 492967; in the data active = z-score mostly below about -2.9, no sharp cut-off; inactive = mostly above about -1.9
Each line names hits and unclear results; the compound was inactive in the other large screens.

NNC(=O)C1CCCNC1=O (centres undefined)	none
CC(=O)c1ccc(NC(=O)CSc2nc3ccc(NC(=O)c4ccccc4C)cc3s2)cc1	none
COc1ccc(N/N=C(/C#N)S(=O)(=O)c2nsc(C)c2C#N)cc1	CapD inh -5.8
O=C(c1cccs1)N1CCCCC1	none
CC1CC(C)CN(C(=O)c2cccs2)C1 (centres undefined)	none
CC(C)(C)Nc1nc(=O)[nH]c(=O)[nH]1	none
Cc1ccc(C2CC(=O)C3=C(C2)Nc2ccccc2NC3c2cccnc2)cc1 (centres undefined)	CapD inh -4.03
CC(=O)Oc1cc(OC(C)=O)cc(C(=O)O)c1	CapD inh -8.7
CN(C)/C=C/C(=O)c1ccccc1	CapD inh -4.9
CCCN1CCC(N(C(=O)c2cccc(NC(=O)c3ccc(Cl)nc3)c2)C2CC2)CC1	none
CCc1nc2ccc(C(=O)NCCCN3CCCCC3)cc2nc1CC	none
COc1ccc(-n2nc(C(=O)N(C)Cc3ccccc3)c3c4ccccc4n(C)c3c2=O)cc1	none
COc1cc2[nH]c(=S)nc(Nc3ccc(NC(C)=O)cc3)c2cc1OC	none
Fc1ccccc1C1N(Cc2ccccc2)CCN1Cc1ccccc1	none
COc1ccc(Nc2nc3nonc3nc2Nc2ccc(OC)cc2)cc1	none
O=C1c2sc3nnc(-c4ccccc4)c(=O)n3c2C(=O)N1c1ccc(Br)cc1	none
CCOC(=O)c1c[nH]c2ccccc2c1=O	none
CC1=NN(c2ccccc2)C(=O)/C1=C/c1coc2ccccc2c1=O	none
CCC(C)N1Cc2ccccc2N(CC)C1c1ccccc1F (centres undefined)	CapD inh -4.3
CN(C)/C=C/C(=O)c1ccc2c(c1)CCO2	CapD inh -6.1
O=C(O)CSc1ccc2c3c(cccc13)CC2	none
COc1cc2[nH]c(=S)n(C3CC3)c(=O)c2cc1OC	none
O=C(O)c1ccc(NC(=O)c2ccc3c(c2)C(=O)N(Cc2ccco2)C3=O)cc1	CapD inh -7.55
CSC(=CC(=O)c1ccc(F)cc1)SC	none
O=C1NC(=O)/C(=C\c2ccccc2Oc2cccc(C(F)(F)F)c2)S1	none
O=C(NCC1CCCO1)c1ccc2c(c1)ncn2-c1ccc(OCc2ccccc2)cc1 (centres undefined)	none
COc1ccc(-n2nc(C(=O)N(C)c3ccccc3)c3c4ccccc4n(C)c3c2=O)cc1	CapD inh -4.3
Cc1cccc(Oc2ncccc2N)c1C	none
O=c1[nH]c(-c2ccc(F)cc2)nc2c1sc(=S)n2-c1ccccc1	none
COc1ccc(NC(=O)CCCN2C(=O)/C(=C\c3ccco3)SC2=S)cc1	none
O=C1CC(c2ccccc2)CC2=C1C(c1ccccc1)Nc1ccccc1N2 (centres undefined)	none
O=C(O)CC(C(=O)O)N1C(=O)/C(=C/c2ccc(Cl)cc2)SC1=S (centres undefined)	none
Cc1cc(/C=C2\C(=O)NC(=S)N(c3ccc(F)cc3)C2=O)c(C)n1-c1ccccc1	none
Cc1noc(/C=C/N(C)C)c1S(=O)(=O)NCCN1CCC(Cc2ccccc2)CC1	none
Cc1ccc(/C=C2\N=C(c3ccc(C4=N/C(=C\c5ccc(C)o5)C(=O)O4)cc3)OC2=O)o1	none
O=c1oc(-c2cc3ccccc3s2)ns1	none
CN(C)c1ccc(C2CC(c3c(-c4ccccc4)c4cc(Cl)ccc4[nH]c3=O)=NN2C(=O)CCC(=O)O)cc1 (centres undefined)	none
COc1ccc(N(C(C)=O)S(=O)(=O)c2cc(OC)ccc2OC)cc1	none
COc1ccc(C2/C(=C(\O)c3ccccc3)C(=O)C(=O)N2CCN2CCOCC2)cc1 (centres undefined)	none
CC(=O)Nc1ccc(NC(=O)Cc2c[nH]c3ccccc23)cc1	none
COc1cc(OC)nc(CN2CCN(Cc3ccccc3)CC2)n1	none
CSc1nsc2nc(=O)c(/C=C3\C=CC(=O)C(O)=C3)c(N)n12	CapD inh -4.5
Cc1c(C(=O)/C=C/N(C)C)nnn1-c1ccccc1	CapD inh -5.5
CSC(=CC(=O)c1cccc2ccccc12)SC	none
COc1ccc(C2=NN3C(C2)c2cc(OC)ccc2OC32CCCCC2)cc1 (centres undefined)	none
COc1ccc(C2C(C(=O)N3CCOCC3)CCC(=O)N2c2ccc(OC)cc2)cc1 (centres undefined)	CapD inh -10
COc1cccc(OCC(=O)NCC(=O)O)c1	none
O=C(NCc1ccc(C(F)(F)F)cc1)c1ccc(F)cc1	none
O=c1oc(-c2ccco2)ns1	CapD inh -8.54
Cc1ccnc2c(NC(=O)c3ccc(N4C(=O)C5C6C=CC(C6)C5C4=O)cc3)cccc12 (centres undefined)	none
CCOc1cccc2cc(-c3nnc(Nc4ccc(Cl)cc4Cl)s3)c(=O)oc12	none
Cc1cc(/N=C/c2cc(C)n(Cc3ccccc3)c2C)n(CCC#N)n1	none
O=C(Cc1ccc(NC(=O)N2CCCCc3ccccc32)cc1)N1CCCCC1	none
O=C(O)C1Nc2c(I)cccc2C2C=CCC12 (centres undefined)	CapD inh -8.1
Cc1cc(S(=O)(=O)Cc2c(Cl)cccc2Cl)c(Cl)cc1Cl	none
CC(C)N1C/C(=C\c2ccc(N3CCOCC3)cc2)C(=O)/C(=C/c2ccc(N3CCOCC3)cc2)C1	none
Clc1ccc(CSc2cc3c(nn2)-c2ccccc2CC3)c(Cl)c1	none
O=c1c(C=Nc2cccc(Cl)c2)c(C(F)(F)F)[nH]n1-c1ccccc1	none
Cc1ccc(/C=C2\CC/C(=C\c3ccc(C)o3)C2=O)o1	none
C=CCNC(=O)c1csc2c1CCCC2	none
COc1cccc(C=NCCCC2C=NNC2=O)c1O (centres undefined)	none
Cc1cc(=O)oc(C)c1C(=O)NCCCN1CCN(c2ccc(F)cc2)CC1	none
COc1cc2[nH]c(=S)n(N(C(C)=O)C(C)=O)c(=O)c2cc1OC	CapD inh -12.9
CN(CCO)c1cc(N2CCCCCC2)c2nonc2c1[N+](=O)[O-]	none
COC(=O)c1ccc(NC(=S)NC(=O)CCN2C(=O)c3ccccc3C2=O)cc1	none
CC(C)c1ccc(C(C2=C(O)CC(C)(C)CC2=O)C2C(=O)CC(C)(C)CC2=O)cc1 (centres undefined)	none
O=C(O)c1ccc2[nH]c3c(c2c1)CSCC3	CapD inh -7.4
Oc1[nH]c(=S)sc1C=Nc1ccccc1	none
CN(C)CCOC(=O)c1ccc2[nH]c3c(c2c1)CSCC3	none
COc1ccc(N2C(=O)C3CCC(C)(C2=O)C3(C)C)cc1 (centres undefined)	none
CC1CCC(N2CCCC(CO)C2)CC1 (centres undefined)	none
CC(C)(C)C1(C)OC(=O)C(=Cc2ccccc2Cl)C(=O)O1 (centres undefined)	none
CC1(C)CC(=O)C2=C(C1)Nc1ccc3ccccc3c1C2c1ccco1 (centres undefined)	none
O=C(Sc1nc2ccccc2o1)N1c2ccccc2Sc2ccccc21	none
COC(=O)c1ccc2[nH]c3c(c2c1)CCCC3	none
C=C1c2cccc(O)c2C(O)=C2C(=O)C3(O)C(O)=C(C(N)=O)C(=O)C(N(C)C)C3C(O)C12 (centres undefined)	none
O=C(O)C1SCCN1C(=O)c1ccc(Cl)cc1 (centres undefined)	none
COc1cc(OC)cc(C2SC(N)=C(C#N)C(N)=C2C#N)c1 (centres undefined)	none
C1CCOC(CN2CCCC2)OC1	none
Cc1ccc(/C=C2/C=CC(=O)O2)o1	CapD inh -5.19
CCNc1ccc([N+](=O)[O-])cc1	CapD inh -4.51
Nc1ccc(-c2nnc(-c3ccco3)o2)cc1	none
O=C(c1cccs1)c1cccs1	none
